MsrA inhibitor = bovine MsrA inhibition | purified bovine MsrA, absorbance read-out | inhibition, % at 15.5 µM | 0.75% of 360,000 active | AID 651718;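 also: 0% = vehicle wells with enzyme and 100% = reference inhibitor wells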
PKA-R2B activ = activators of human PKA-R2B complex; P22694+P31323; PKA-R2B holoenzyme dissociation, Cy5-IP20 fluorescence polarization; R2B truncated from residue 108, S112A mutant; 0% DMSO only, 100% 113 µM cGMP; activation, % at 11.4 µM; 0.079% of 340,000 active; AID 504700;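 active = activation above a cutoff set at the mean over all compounds plus 3 SD, cut at about 18% in these data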;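 also: higher means more holoenzyme dissociation and a rise in polarization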
Target sequence (P31323 whole entry, looked up, other chains not shown, the tested form may be a part): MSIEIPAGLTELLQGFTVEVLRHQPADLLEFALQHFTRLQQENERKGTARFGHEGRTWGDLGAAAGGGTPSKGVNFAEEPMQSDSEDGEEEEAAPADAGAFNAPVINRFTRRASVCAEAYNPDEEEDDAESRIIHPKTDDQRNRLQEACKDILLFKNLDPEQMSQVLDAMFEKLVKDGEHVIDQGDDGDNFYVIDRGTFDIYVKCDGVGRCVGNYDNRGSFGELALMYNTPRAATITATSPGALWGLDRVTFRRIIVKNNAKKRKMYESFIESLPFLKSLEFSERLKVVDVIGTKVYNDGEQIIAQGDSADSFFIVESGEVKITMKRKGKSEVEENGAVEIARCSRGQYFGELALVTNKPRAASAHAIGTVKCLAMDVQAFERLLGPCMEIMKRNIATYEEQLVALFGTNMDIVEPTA
MsrA act = bovine methionine sulfoxide reductase A activation; activation, % at 10.6 µM; purified bovine MsrA, absorbance read-out; 0.3% of 360,000 active; AID 602163; in the data active = activation above about 7.5%;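 also: 0% = vehicle and 100% = reference activator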
PKA-R1A activ = activators of PKA-R1A complex | P00514+P68181 | AID 504707 | activation, % at 11.4 µM | PKA-R1A dissociation, Cy5-IP20 fluorescence polarization; scaled: DMSO 0%, 113 µM cGMP 100% | 0.083% of 340,000 active;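 active = percent activation above the mean of all tested compounds plus 3 SD, cut at about 19% in these data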;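 also: higher means more PKAc released from R1A so a rise in polarization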
MsrA conf = bovine MsrA inhibition, confirmed; inhibition, % at 15.5 µM; shares compounds with MsrA inhibitor; AID 651822; 41% of 2,300 active; purified bovine MsrA, absorbance read-out;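 also: coupled to thioredoxin reductase with NADPH and selenocystamine and DMSO as substrate; 0% = vehicle only and 100% = full effect of reference inhibitor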
* hit, by the source's call; . = no result given. Most compounds without a hit are left out; they make up all but 1.1% or so of the library. Rule as the data show it, unless noted: active = inhibition above about 4.5%; inactive = the rest.

SMILES	MsrA inhibitor	PKA-R2B activ	MsrA act	PKA-R1A activ	MsrA conf
COc1cc(/C=N/N=C2/NC(=O)C(Cc3ccc(F)cc3)S2)ccc1O (centres undefined)	4	1	-2	3	.
COc1ccc(N(CC(=O)Nc2cccc(N(C)S(C)(=O)=O)c2)S(=O)(=O)c2ccccc2)cc1Cl	2	-8	-3	-14	.
C/C(CC(=O)Nc1ccc2ccccc2c1)=N\NC(=O)c1cnccn1	0	3	-2	-1	.
CCOC(=O)[C@@H]1[C@H]2COc3ccccc3[C@@H]2N2C(=O)N(c3ccccc3)C(=O)[C@]12C	-1	-6	-1	-2	.
COc1ccc(/C=C(/NC(=O)c2ccccc2)c2nc3ccccc3[nH]2)cc1OC	6.5*	-8	-7	5	4
Cc1ccc(F)c([C@H]2[C@@H]3C=CCC[C@@]3(C)C(=O)N2Cc2ccccc2)c1	-1	4	-10	-10	.
O=C(N/N=C/c1cccs1)c1cccc2cc[nH]c12	5.2*	1	-7	2	4
COc1ccccc1/C=C/C=N/NC(=O)c1ccncc1	9.0*	-16	-8	-9	5.0*
COc1ccc(/C=N/NC(=S)Nc2ccccc2)cc1	4.9*	-1	-8	2	4
Cc1ccc(/C=C/C(=O)Nc2nnc(C)s2)o1	7.6*	7	-4	-8	5.3*
CCOc1cc(/C=N/N=C/c2ccc(O)c(OCC)c2)ccc1O	6.4*	7	-1	-1	4
Cc1ccc(C2=NS(=O)(=O)N(C)C(C(=O)NCc3cccs3)=C2)cc1	4	14	-3	-6	.
Cc1ccccc1-c1cc2c(nn1)-c1ccccc1C2=O	5.9*	-9	2	-1	0
CCOC(=O)c1cc2ccc3ccccc3c2oc1=O	15*	-1	-3	-1	10*
O=C(NCc1ccco1)C(=O)NN=Cc1ccccc1O	2	.	.	.	.
O=C(c1ccc(CN2CCOCC2)cc1)N1CCN(Cc2ccccc2)CC1	-1	10	-2	7	.
COc1cc(/C=N/Nc2nc(N3CCCC3)nc(N3CCCC3)n2)ccc1O	5.2*	-8	-13	0	2
Cc1nn(Cc2ccccc2)c(C)c1/C=N/NC(=O)CNc1cccc(C(F)(F)F)c1	0	-4	-7	-17	.
O=C(O)c1cccc(NC2=C(n3nnc4ccccc43)C(=O)c3ccccc3C2=O)c1	32*	2	0	0	28*
CCc1nc(N)c(C#N)c(-c2ccccc2OC)c1C	4.7*	-12	-10	-7	0
COc1ccc(S(=O)(=O)Nc2cc(Sc3ncn[nH]3)c(O)c3ccccc23)cc1	64*	.	.	.	0
O=C(/C=C/c1cccs1)Nc1nncs1	5.9*	2	-6	1	4
C(=N\Nc1ccccn1)/c1cccnc1	5.6*	-3	-1	5	4
O=C(Cc1cccs1)N/N=C/C=C/c1ccccc1[N+](=O)[O-]	1	.	-11	.	.
COc1ccc(NC(=O)CN(C)C(=O)/C=C/c2cn(-c3ccccc3)nc2-c2ccc(F)cc2)cc1	3	-14	1	-7	.
SMILES	MsrA inhibitor	PKA-R2B activ	MsrA act	PKA-R1A activ	MsrA conf
CC(=O)Nc1cccc(NC(=O)COc2ccc3c(c2)OCO3)c1	0	-6	-6	0	.
CC(C)Oc1ccc(/C=C(\C#N)C(=O)NC2CC2)cc1	2	2	-2	0	.
Cc1c(C(=O)NCc2cccc([N+](=O)[O-])c2)sc(=O)n1Cc1ccc(C(C)C)cc1	0	.	-4	.	.
COc1ccc2cc(S(=O)(=O)c3ccccc3)c(=O)oc2c1	5.3*	2	-5	-1	4
COc1ccc(/C=C/C(=O)Nc2nc(C)c(C(=O)N(C)C)s2)cc1	5.4*	-8	-6	-1	6.5*
O=C(NC(=S)NCCN1CCOCC1)c1ccccc1Cl	0	-4	-13	-18	.
Cc1ccccc1-c1nnc(-c2ccc(Cl)cc2)o1	-1	-4	-10	-8	.
Cc1cc(OCC(=O)N2CCc3ccccc3C2)c2c(-c3ccccc3)cc(=O)oc2c1	15*	-9	-3	-6	14*
Cc1nc2ccccc2c(=O)n1/N=C/c1cccs1	0	0	-4	1	.
O=C(c1cc2cc(F)ccc2[nH]1)N1CCC(Cc2ccccc2)CC1	2	-6	-2	-9	.
COc1ccc(/C=C/C(=O)Nc2nc(C)c(C(=O)N(C)C)s2)cc1OC	5.7*	-3	-5	-4	5
Oc1[nH]c2ccccc2c1C=NCC1CCCO1 (centres undefined)	6.0*	-1	-8	5	3
COc1ccc(/C=N/N=C(\N)c2nonc2N)cc1	5.3*	3	-1	11	3
Nc1[nH]c(C(=O)c2ccc(Br)cc2)c(-c2cccc3ccccc23)c1C(=O)NCCc1c[nH]c2ccccc12	1	.	.	.	.
COc1ccc(CCN2CC(=O)N3CCc4ccc(N5CCOCC5)cc4C3CC2=O)cc1OC (centres undefined)	0	.	.	.	.
CCOC(=O)N1CCN(/C=C(\C#N)c2nc3ccccc3s2)CC1	7.0*	-13	-15	-14	5.2*
CCOC(=O)c1c(C)[nH]c(C(=O)N/N=C/c2ccc(Br)cc2)c1C	2	-1	-2	-21	.
CCOC(=O)Cc1csc(NC(=O)/C=C/c2ccc(Br)o2)n1	5.5*	-8	-9	-2	4
CCCCS(=O)(=O)N1C2=NC(C(=O)OCC)=C(C(=O)OCC)C3N(Cc4ccc(Br)cc4)c4ccccc4[C@]23C[C@H]1C(=O)OC (some centres undefined)	2	.	.	.	.
Cc1ccc(C2=NS(=O)(=O)N(C)C(C(=O)NCc3ccccn3)=C2)cc1	5.2*	-4	2	4	2
COc1ccc(C2=Nn3c(nnc3-c3ccccc3C(F)(F)F)SC2)cc1OC1CCOC1 (centres undefined)	2	1	-7	7	.
O=C(NCc1ccccc1)[C@H]1CCCN1C(=O)[C@H]1CCCN1C(=O)c1cccc(F)c1	-1	.	.	.	.
C/C(=N\NC(=O)c1cccc(C)c1)c1ccc(N2CCOCC2)cc1	5.3*	-16	-11	-2	3
Cc1cc(-c2n[nH]c(=S)n2/N=C/C=C/c2ccco2)n[nH]1	1	3	2	-3	.
Cc1ccc2oc(-c3ccco3)cc(=O)c2c1	7.7*	3	-6	-6	5.4*
COc1ccc(/C=N/N=C2\SC(CC(=O)O)C(=O)N2c2ccccc2)c(OC)c1 (centres undefined)	4.7*	-1	-6	1	6.1*
COc1cc(/C=N/NC(=O)CSc2n[nH]c(=O)[nH]c2=O)cc(OC)c1O	4.8*	-6	-3	-5	2
COC(=O)C1=C(C)N(C)C(=NCC2CC2)NC1c1ccc(Cl)cc1 (centres undefined)	0	.	.	.	.

Assay outcomes (PubChem)
